{"source": "PubChem BioAssay (EPA / NIEHS)", "note": "Activity calls are given as the source filed them. The calls were made as follows: active = hit-call score of the fitted dose curve at least 0.9, where 1 is the maximum; inactive = score below 0.9.", "data": [{"read-out": "cysteine-aspartic acid protease (CASP8), CASP8 (gene 841)", "experiment": "LTEA_HepaRG_CASP8: Life Technologies and Expression Analysis (LTEA) Assay for cysteine-aspartic acid protease (CASP8) using HepaRG (AID 2283480)", "details": "mRNA level, 48 h; actives raise or lower the signal", "outline": "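Differentiated HepaRG cells in serum-free induction medium, 48 h exposure, eight-point half-log series from 100 uM in 0.5% DMSO, duplicates. CASP8 mRNA by qRT-PCR, normalized to ACTB, GAPDH, POLR2A; bidirectional fit versus DMSO.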", "values": [{"compound": "CSC1=N[C@@](C)(c2ccccc2)C(=O)N1Nc1ccccc1", "outcome": "inactive"}, {"compound": "CC(Oc1cccc(Cl)c1)C(=O)O", "note": "(stereo unspecified)", "outcome": "inactive"}, {"compound": "CCCCOC(=O)c1ccccc1C(=O)O", "outcome": "inactive"}, {"compound": "CON=C(C(=O)OC)c1ccccc1CON=C(C)c1cccc(C(F)(F)F)c1", "outcome": "inactive"}, {"compound": "C#CC(C)(C)NC(=O)c1cc(Cl)cc(Cl)c1", "outcome": "inactive"}, {"compound": "CC[C@H](C)[C@H]1O[C@]2(C=C[C@@H]1C)C[C@@H]1C[C@@H](C/C=C(\\C)[C@@H](O[C@H]3C[C@H](OC)[C@@H](O[C@H]4C[C@H](OC)[C@@H](NC)[C@H](C)O4)[C@H](C)O3)[C@@H](C)/C=C/C=C3\\CO[C@@H]4[C@H](O)C(C)=C[C@@H](C(=O)O1)[C@]34O)O2", "outcome": "inactive"}, {"compound": "Nc1c(Cl)cc([N+](=O)[O-])cc1Cl", "AC50": "50 µM (active)"}, {"compound": "Cc1nn(-c2cc(NS(C)(=O)=O)c(Cl)cc2Cl)c(=O)n1C(F)F", "outcome": "inactive"}, {"compound": "C[Si](Cn1cncn1)(c1ccc(F)cc1)c1ccc(F)cc1", "outcome": "inactive"}, {"compound": "CNc1cnn(-c2cccc(C(F)(F)F)c2)c(=O)c1Cl", "outcome": "inactive"}, {"compound": "C#CCC1=C(C)C(OC(=O)C2C(C=C(C)C)C2(C)C)CC1=O", "note": "(stereo unspecified)", "outcome": "inactive"}]}, {"read-out": "Cytochrome P450 (CYP2B6), CYP2B6 (gene 1555)", "experiment": "LTEA_HepaRG_CYP2B6: Life Technologies and Expression Analysis (LTEA) Assay for Cytochrome P450 (CYP2B6) using HepaRG (AID 2283481)", "details": "mRNA level, 48 h; actives raise or lower the signal", "outline": "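Read-out is CYP2B6 mRNA by TaqMan qRT-PCR, normalized to three housekeeping genes and fitted bidirectionally against 0.5% DMSO baseline. Human HepaRG cells received test chemicals for 48 h, top concentration 100 uM, half-log dilutions.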", "values": [{"compound": "COP(=O)(OC)OC(Br)C(Cl)(Cl)Br", "note": "(stereo unspecified)", "AC50": "2.45 µM (active)"}, {"compound": "CCC(CC)Nc1c([N+](=O)[O-])cc(C)c(C)c1[N+](=O)[O-]", "AC50": "13.1 µM (active)"}, {"compound": "CC(C1CC1)C(O)(Cn1cncn1)c1ccc(Cl)cc1", "note": "(stereo unspecified)", "AC50": "1.06 µM (active)"}, {"compound": "C#CC(C)(C)NC(=O)c1cc(Cl)cc(Cl)c1", "AC50": "8.65 µM (active)"}, {"compound": "CC(C)N(C(=O)SCC(Cl)=C(Cl)Cl)C(C)C", "outcome": "inactive"}]}, {"read-out": "Cytochrome P450 2C19 (Homo sapiens) (UniProt P33261)", "experiment": "LTEA_HepaRG_CYP2C19: Life Technologies and Expression Analysis (LTEA) Assay for CYP2C19 using HepaRG (AID 2283482)", "details": "mRNA level, 48 h; actives raise or lower the signal", "outline": "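HepaRG, 48 h chemical exposure, 8-pt half-log series from 100 uM in 0.5% DMSO, duplicates. Readout: CYP2C19 mRNA by TaqMan qRT-PCR, housekeeping-normalized. Bidirectional fit vs DMSO baseline; phenobarbital 1mM as induction control.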", "values": [{"compound": "COP(=O)(NC(C)=O)SC", "note": "(stereo unspecified)", "outcome": "inactive"}, {"compound": "CSc1nc(NC(C)C)nc(NC(C)C)n1", "AC50": "1.96 µM (active)"}, {"compound": "COP(=O)(OC)OC(Br)C(Cl)(Cl)Br", "note": "(stereo unspecified)", "outcome": "inactive"}, {"compound": "CC(=NC#N)N(C)Cc1ccc(Cl)nc1", "outcome": "inactive"}, {"compound": "CN1COCN(Cc2cnc(Cl)s2)C1=N[N+](=O)[O-]", "outcome": "inactive"}, {"compound": "COc1ccc(C(=CC(=O)N2CCOCC2)c2ccc(Cl)cc2)cc1OC", "AC50": "10.4 µM (active)"}, {"compound": "CNC(=O)ON=C(C)SC", "outcome": "inactive"}, {"compound": "CCOP(=S)(OCC)SCCSCC", "AC50": "22.2 µM (active)"}, {"compound": "CCOP(=O)(OCC)Oc1cc(C)nc(C(C)C)n1", "outcome": "inactive"}, {"compound": "CCC(CC)Nc1c([N+](=O)[O-])cc(C)c(C)c1[N+](=O)[O-]", "AC50": "6.35 µM (active)"}, {"compound": "CCOP(=S)(OCC)Oc1ccc([N+](=O)[O-])cc1", "AC50": "9.2 µM (active)"}, {"compound": "CC(C1CC1)C(O)(Cn1cncn1)c1ccc(Cl)cc1", "note": "(stereo unspecified)", "AC50": "12.8 µM (active)"}, {"compound": "CNC(=O)ON=C(SC)C(=O)N(C)C", "outcome": "inactive"}, {"compound": "CNC(=O)Oc1cccc2c1OC(C)(C)O2", "outcome": "inactive"}, {"compound": "CCc1cnc(C2=NC(C)(C(C)C)C(=O)N2)c(C(=O)O)c1", "note": "(stereo unspecified)", "outcome": "inactive"}, {"compound": "Cc1cc(C2CC2)nc(Nc2ccccc2)n1", "outcome": "inactive"}, {"compound": "CCCSP(=O)(OCC)SCCC", "outcome": "inactive"}, {"compound": "COc1cc(OC)nc(Sc2cccc(Cl)c2C(=O)O)n1", "outcome": "inactive"}, {"compound": "CC1(C(=O)Nc2ccc(O)c(Cl)c2Cl)CCCCC1", "outcome": "inactive"}, {"compound": "CSc1nnc(C(C)(C)C)c(=O)n1N", "AC50": "9.92 µM (active)"}, {"compound": "CCC(=O)Nc1ccc(Cl)c(Cl)c1", "AC50": "32.7 µM (active)"}, {"compound": "CCOP(=O)(NC(C)C)Oc1ccc(SC)c(C)c1", "note": "(stereo unspecified)", "AC50": "50 µM (active)"}, {"compound": "CC1=NNC(=O)N(/N=C/c2cccnc2)C1", "outcome": "inactive"}, {"compound": "CSC1=N[C@@](C)(c2ccccc2)C(=O)N1Nc1ccccc1", "AC50": "38.1 µM (active)"}, {"compound": "CC(Oc1cccc(Cl)c1)C(=O)O", "note": "(stereo unspecified)", "AC50": "7.31 µM (active)"}, {"compound": "CCCCOC(=O)c1ccccc1C(=O)O", "outcome": "inactive"}, {"compound": "CON=C(C(=O)OC)c1ccccc1CON=C(C)c1cccc(C(F)(F)F)c1", "outcome": "inactive"}, {"compound": "C#CC(C)(C)NC(=O)c1cc(Cl)cc(Cl)c1", "AC50": "20.2 µM (active)"}, {"compound": "CC[C@H](C)[C@H]1O[C@]2(C=C[C@@H]1C)C[C@@H]1C[C@@H](C/C=C(\\C)[C@@H](O[C@H]3C[C@H](OC)[C@@H](O[C@H]4C[C@H](OC)[C@@H](NC)[C@H](C)O4)[C@H](C)O3)[C@@H](C)/C=C/C=C3\\CO[C@@H]4[C@H](O)C(C)=C[C@@H](C(=O)O1)[C@]34O)O2", "AC50": "12.6 µM (active)"}, {"compound": "Nc1c(Cl)cc([N+](=O)[O-])cc1Cl", "AC50": "85 µM (active)"}, {"compound": "CC(C)N(C(=O)SCC(Cl)=C(Cl)Cl)C(C)C", "outcome": "inactive"}, {"compound": "Cc1nn(-c2cc(NS(C)(=O)=O)c(Cl)cc2Cl)c(=O)n1C(F)F", "AC50": "6.21 µM (active)"}, {"compound": "C[Si](Cn1cncn1)(c1ccc(F)cc1)c1ccc(F)cc1", "AC50": "80.1 µM (active)"}, {"compound": "CNc1cnn(-c2cccc(C(F)(F)F)c2)c(=O)c1Cl", "AC50": "21.6 µM (active)"}, {"compound": "C#CCC1=C(C)C(OC(=O)C2C(C=C(C)C)C2(C)C)CC1=O", "note": "(stereo unspecified)", "outcome": "inactive"}]}, {"read-out": "CYP2C8 (gene 1558)", "experiment": "LTEA_HepaRG_CYP2C8: Life Technologies and Expression Analysis (LTEA) Assay for CYP2C8 using HepaRG (AID 2283483)", "details": "mRNA level, 48 h; actives raise or lower the signal", "outline": "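Differentiated HepaRG cells in serum-free induction medium exposed 48 h in duplicate to 8 half-log concentrations from 100 uM in 0.5% DMSO. CYP2C8 mRNA by qRT-PCR normalized to ACTB, GAPDH, POLR2A; bidirectional fit versus DMSO.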", "values": [{"compound": "COP(=O)(NC(C)=O)SC", "note": "(stereo unspecified)", "outcome": "inactive"}, {"compound": "CSc1nc(NC(C)C)nc(NC(C)C)n1", "outcome": "inactive"}, {"compound": "COP(=O)(OC)OC(Br)C(Cl)(Cl)Br", "note": "(stereo unspecified)", "outcome": "inactive"}, {"compound": "CC(=NC#N)N(C)Cc1ccc(Cl)nc1", "AC50": "50 µM (active)"}, {"compound": "CN1COCN(Cc2cnc(Cl)s2)C1=N[N+](=O)[O-]", "outcome": "inactive"}, {"compound": "COc1ccc(C(=CC(=O)N2CCOCC2)c2ccc(Cl)cc2)cc1OC", "AC50": "10.4 µM (active)"}, {"compound": "CNC(=O)ON=C(C)SC", "outcome": "inactive"}, {"compound": "CCOP(=S)(OCC)SCCSCC", "outcome": "inactive"}, {"compound": "CCOP(=O)(OCC)Oc1cc(C)nc(C(C)C)n1", "outcome": "inactive"}, {"compound": "CCC(CC)Nc1c([N+](=O)[O-])cc(C)c(C)c1[N+](=O)[O-]", "outcome": "inactive"}, {"compound": "CCOP(=S)(OCC)Oc1ccc([N+](=O)[O-])cc1", "outcome": "inactive"}, {"compound": "CC(C1CC1)C(O)(Cn1cncn1)c1ccc(Cl)cc1", "note": "(stereo unspecified)", "AC50": "0.327 µM (active)"}, {"compound": "CNC(=O)ON=C(SC)C(=O)N(C)C", "AC50": "0.0994 µM (active)"}, {"compound": "CNC(=O)Oc1cccc2c1OC(C)(C)O2", "outcome": "inactive"}, {"compound": "CCc1cnc(C2=NC(C)(C(C)C)C(=O)N2)c(C(=O)O)c1", "note": "(stereo unspecified)", "outcome": "inactive"}, {"compound": "Cc1cc(C2CC2)nc(Nc2ccccc2)n1", "outcome": "inactive"}, {"compound": "CCCSP(=O)(OCC)SCCC", "AC50": "5.47 µM (active)"}, {"compound": "COc1cc(OC)nc(Sc2cccc(Cl)c2C(=O)O)n1", "outcome": "inactive"}, {"compound": "CC1(C(=O)Nc2ccc(O)c(Cl)c2Cl)CCCCC1", "outcome": "inactive"}, {"compound": "CSc1nnc(C(C)(C)C)c(=O)n1N", "outcome": "inactive"}, {"compound": "CCC(=O)Nc1ccc(Cl)c(Cl)c1", "outcome": "inactive"}, {"compound": "CCOP(=O)(NC(C)C)Oc1ccc(SC)c(C)c1", "note": "(stereo unspecified)", "outcome": "inactive"}, {"compound": "CC1=NNC(=O)N(/N=C/c2cccnc2)C1", "outcome": "inactive"}, {"compound": "CSC1=N[C@@](C)(c2ccccc2)C(=O)N1Nc1ccccc1", "AC50": "34.6 µM (active)"}, {"compound": "CC(Oc1cccc(Cl)c1)C(=O)O", "note": "(stereo unspecified)", "AC50": "14.4 µM (active)"}, {"compound": "CCCCOC(=O)c1ccccc1C(=O)O", "outcome": "inactive"}, {"compound": "CON=C(C(=O)OC)c1ccccc1CON=C(C)c1cccc(C(F)(F)F)c1", "outcome": "inactive"}, {"compound": "C#CC(C)(C)NC(=O)c1cc(Cl)cc(Cl)c1", "outcome": "inactive"}, {"compound": "CC[C@H](C)[C@H]1O[C@]2(C=C[C@@H]1C)C[C@@H]1C[C@@H](C/C=C(\\C)[C@@H](O[C@H]3C[C@H](OC)[C@@H](O[C@H]4C[C@H](OC)[C@@H](NC)[C@H](C)O4)[C@H](C)O3)[C@@H](C)/C=C/C=C3\\CO[C@@H]4[C@H](O)C(C)=C[C@@H](C(=O)O1)[C@]34O)O2", "outcome": "inactive"}, {"compound": "Nc1c(Cl)cc([N+](=O)[O-])cc1Cl", "AC50": "78.4 µM (active)"}, {"compound": "CC(C)N(C(=O)SCC(Cl)=C(Cl)Cl)C(C)C", "outcome": "inactive"}, {"compound": "Cc1nn(-c2cc(NS(C)(=O)=O)c(Cl)cc2Cl)c(=O)n1C(F)F", "outcome": "inactive"}, {"compound": "C[Si](Cn1cncn1)(c1ccc(F)cc1)c1ccc(F)cc1", "AC50": "71.8 µM (active)"}, {"compound": "CNc1cnn(-c2cccc(C(F)(F)F)c2)c(=O)c1Cl", "outcome": "inactive"}, {"compound": "C#CCC1=C(C)C(OC(=O)C2C(C=C(C)C)C2(C)C)CC1=O", "note": "(stereo unspecified)", "outcome": "inactive"}]}]}
